# EWS-Fli inh: EWS/Fli-driven NR0B1 reporter inhibitors, primary screen, A673 cells, NR0B1 luciferase, luminescence, MLPCN library; viability-normalised; inhibition, % at 12.6 µM; 350,000 compounds, 0.67% hits; AID 651661, 2012;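 active = mean inhibition of at least 50% after viability correction, with every replicate also passing that limit; inconclusive = mean reaches 50% but only one of two replicates passes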;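 note: firefly luciferase signal divided by Alamar Blue viability fluorescence both relative to DMSO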
# PAX8 inh HTS: inhibitors of PAX8-driven TPO luciferase reporter, primary screen, RMG-I cells, single concentration. SteadyGlo, 24 h. inhibition, % at 12.6 µM. 360,000 compounds, 1.2% hits. AID 652154, 2013;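 active = mean replicate inhibition at least 60% with every replicate also reaching 60%; inconclusive = only one of the two criteria is met; inactive = mean below 60% and not all replicates reaching 60%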;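 note: luciferase light reporting Pax8 driven TPO promoter activity; plate controls were median of neutral control wells for no effect and mitoxantrone controls for full effect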
# LGR2 antag: inhibitors of bursicon-induced LGR2 CRE-luciferase signal, primary screen, cell-based, HEK293, CRE-luciferase reporter, bursicon stimulation; 380,000 compounds, 0.35% hits; Drosophila bursicon receptor LGR2 (rickets); bursicon-stimulated, 4 h; inhibition, % at 9.99 µM;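 active = drop in luminescence signal, shown as inhibition above about 50% in the replicate tests, limit read from the data, passing the limit was not always enough; inconclusive = probably only some replicates passing the limit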;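 note: agonist challenge used bursicon conditioned medium at about half maximal strength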
# EBV LMP1 NFkB: EBV LMP1-driven NF-kappaB luciferase reporter inhibitors, primary screen, cell-based, luminescence, single point. 350,000 compounds, 0.69% hits. LMP1-induced NF-kappaB luciferase reporter cells. inhibition, % at 12.5 µM; in the data active = inhibition above about 41%; inconclusive = no clear call, values can overlap the other calls;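 note: 0% = neutral control wells and 100% = reference inhibitor control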
# TROY NFkB inh: inhibitors of TROY-driven NF-kB signaling, primary screen, Q293 LMP1-TROYcd cells, NF-kB luciferase, uHTS; Q293 LMP1-TROYcd NF-kB luciferase reporter, 4 h; inhibition, % at 10 µM; 360,000 compounds, 0.98% hits;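 active = compounds whose plate-normalised and pattern-corrected inhibition of the luciferase reporter signal at the single screening dose is 50% or more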
# TWEAK-Fn14 inh: inhibitors of TWEAK-Fn14 signaling, primary screen, luciferase reporter cells, uHTS | TWEAK-stimulated Fn14 reporter cells, luciferase luminescence, 8 h | 360,000 compounds, 2% hits | AID 1159606, 2016 | inhibition, % at 10 µM; in the data active = inhibition above about 50%
# * hit, by the source's call; ? = inconclusive; . = no result shown. Only some compounds are listed: those with a hit (about 3.2% of all), similar ones and a draw of the others.
SMILES,EWS-Fli inh,PAX8 inh HTS,LGR2 antag,EBV LMP1 NFkB,TROY NFkB inh,TWEAK-Fn14 inh
Cn1nnnc1Sc1ncnc2scc(-c3cccc(Br)c3)c12,?,90.7*,4.3,77.6*,67.0*,98.9*
O=C(O)CC1S/C(=N\N=C2CCCCCC2)N(c2ccccc2)C1=O (stereo not given),7.2,4.9,-21.2,-3.8,-12.1,-11.4
COc1ccc(C(=O)N/N=C\c2coc3ccc(C)cc3c2=O)cc1,2.8,-24.7,23.5,-1.3,18.2,54.4*
CNC(=S)Nc1ccc([N+](=O)[O-])c(C)c1,-5.5,-9.8,-0.7,-5.0,-26.2,67.9*
C[C@H](CO)N1C[C@H](C)[C@@H](CN(C)C(=O)Nc2ccc(F)cc2)OCCCC[C@H](C)Oc2ccc(NS(C)(=O)=O)cc2C1=O,5.6,12.4,-10.9,.,.,.
COc1cccc(S(=O)(=O)N(C)C[C@@H]2OCc3ccccc3-c3c(n(C)c4ccccc34)C(=O)N([C@@H](C)CO)C[C@@H]2C)c1,7.1,82.0*,14.5,.,.,.
Cc1ccc2occ(/C=N/NC(=O)c3ccccc3O)c(=O)c2c1,5.1,29.4,2.5,-1.1,20.3,57.9*
C[C@H]1CN([C@@H](C)CO)C(=O)c2cccc(NS(=O)(=O)c3ccc(F)cc3)c2O[C@@H]1CN(C)Cc1ccc(-c2ccccc2)cc1,29.9,7.4,0.1,.,.,.
COCCNC(=O)c1cc2c(c(-c3cccc(C4=CCCC4)c3)n1)[C@H](CCO)N([S@@](=O)C(C)(C)C)C2,2.7,-4.5,-7.6,.,.,.
O=C(CCCC(=O)N1CCN(c2ccccc2F)CC1)N1CCN(c2ccccc2F)CC1,.,.,.,0.0,38.9,30.9
O=C(NC(=S)Nc1cccc(S(=O)(=O)NC2=NCCC2)c1)c1cc(-c2ccco2)nc2ccccc12,57.2*,28.0,0.7,-10.4,-5.9,8.9
CCOC(=O)c1ccc(NC(=O)NCc2ccncc2)cc1,.,-30.2,.,-1.9,-21.9,-3.3
Cc1ccn2c(Nc3ccccc3C)c(-c3ccccn3)nc2c1,18.7,13.1,23.4,25.5,-22.6,-39.8
C[C@@H]1CN([C@H](C)CO)C(=O)c2cc(C#C[C@@H](C)O)cnc2O[C@@H]1CN(C)C(=O)Nc1ccc(C(F)(F)F)cc1,-5.8,0.3,16.8,.,.,.
C[C@@H]1CCCCO[C@H](CN(C)Cc2ccc(Cl)c(Cl)c2)[C@H](C)CN([C@@H](C)CO)C(=O)c2cc(NS(=O)(=O)c3ccc(F)cc3)ccc2O1,-5.9,57.3,-1.0,.,.,.
O=C(C[C@@H]1CC[C@@H]2[C@H](COC[C@@H](O)CN2C(=O)Nc2ccc(F)cc2)O1)NCCc1ccccc1,-2.1,2.8,9.4,.,.,.
Cc1ccc(S(=O)(=O)Nc2ccc3c(c2)C(=O)N([C@@H](C)CO)C[C@@H](C)[C@H](CN(C)C(=O)CCC(F)(F)F)OCCCC[C@H](C)O3)cc1,-9.7,-6.6,4.3,.,.,.
C[C@H]1CN([C@@H](C)CO)C(=O)c2c(c3ccccc3n2C)-c2ccccc2CO[C@@H]1CN(C)S(=O)(=O)c1ccsc1,13.2,92.3*,-7.3,.,.,.
N#Cc1cccc(-c2ccc3c(c2)[C@@H]2[C@@H](CCN2C(=O)C2CCCCC2)[C@@H](CO)N3)c1,13.1,75.1*,26.7,.,.,.
C[C@@H]1CN([C@@H](C)CO)C(=O)Cc2cc(NS(=O)(=O)c3ccccc3)ccc2O[C@H]1CN(C)Cc1ccc(Cl)c(Cl)c1,2.4,113.6*,21.3,.,.,.
Cn1c(=O)c2c(nc(NCCNC(=O)c3ccco3)n2Cc2ccccc2)n(C)c1=O,5.0,6.5,12.0,1.9,-14.1,98.4*
COc1ccc(S(=O)(=O)Nc2ccc3c(c2)C(=O)N([C@H](C)CO)C[C@H](C)[C@H](CN(C)S(=O)(=O)c2c(C)noc2C)O3)cc1,-0.1,.,-7.7,.,.,.
CN1CCN(C(=O)C[C@H]2C[C@@H]3c4cc(NC(=O)Cc5ccncc5)ccc4O[C@@H]3[C@@H](CO)O2)CC1,1.2,-3.7,12.5,.,.,.
COc1ccc(S(=O)(=O)Nc2ccc3c(c2)C(=O)N([C@H](C)CO)C[C@H](C)[C@H](CN(C)S(=O)(=O)c2cccs2)OCCCC[C@H](C)O3)cc1,5.1,49.9,1.9,.,.,.
COc1ccc2c3c([nH]c2c1)[C@@H](CO)N(S(C)(=O)=O)CC31CCN(Cc2nccs2)CC1,13.6,.,-8.5,.,.,.
SMILES,EWS-Fli inh,PAX8 inh HTS,LGR2 antag,EBV LMP1 NFkB,TROY NFkB inh,TWEAK-Fn14 inh
O=C(NCCCN1CCOCC1)C(=O)N/N=C/c1c2ccccc2cc2ccccc12,.,71.9*,-5.7,12.3,-4.8,-14.1
Cc1noc(C)c1S(=O)(=O)Nc1ccc2c(c1)C(=O)N([C@@H](C)CO)C[C@@H](C)[C@@H](CN(C)C(=O)C1CCCCC1)OCCCC[C@@H](C)O2,2.9,24.7,-9.4,.,.,.
Cc1cc(N)c2cc(NC(=O)/C=C/c3ccccc3Cl)ccc2n1,.,.,.,3.3,81.0*,34.3
COc1ccc2cc3c(N)nn(C(=O)Cc4c[nH]c5ccccc45)c3nc2c1,21.9,8.4,87.8*,75.3*,67.0*,94.7*
Cn1cnc(S(=O)(=O)N2C[C@@H](O)COC[C@@H]3O[C@@H](CC(=O)NCc4ccc(F)cc4)CC[C@H]32)c1,7.5,-5.0,-5.7,.,.,.
COCC#Cc1ccc([C@H]2[C@H](CO)N3C(=O)CN(C(=O)C4CCOCC4)C[C@@H]23)cc1,-2.9,6.6,7.8,.,.,.
O=C(c1cccc(F)c1)N1CCCCN2[C@H](CO)[C@H](c3ccc(-c4ccc(F)cc4)cc3)[C@H]2C1,-0.7,41.4,.,.,.,.
O=[N+]([O-])c1ccc(N/N=C/c2sc(N3CCOCC3)nc2-c2ccccc2)c(S(=O)(=O)Nc2ccccc2Cl)c1,.,0.3,?,35.4,49.0,69.4*
O=C(Cn1cc(CNC(=O)C2CCCCC2)nn1)Nc1cc(C(F)(F)F)ccc1Cl,-0.8,-10.0,7.1,42.4*,-1.6,-6.7
Cc1cccc(Cn2nnc3c2C(=O)c2ccccc2C3=O)c1,.,29.9,.,3.1,17.8,11.0
O=C(c1cc(COc2ccc3ncccc3c2)on1)N1CCC(O)CC1,-12.3,-40.8,8.2,8.2,-3.5,4.2
O=C(OCCN1C(=O)c2cccc3c(N4CCOCC4)ccc(c23)C1=O)c1ccccc1Cl,.,9.1,75.6*,13.8,73.4*,104.1*
CCOC(=O)c1[nH]c(C)c(C(=O)OCC(=O)NC2CCS(=O)(=O)C2)c1C (stereo not given),-1.4,-6.8,8.4,0.5,9.9,1.6
O=C(N[C@H]1CC[C@H](CCNC(=O)c2ccccc2F)O[C@H]1CO)c1ccc2c(c1)OCO2,6.2,1.1,-4.6,.,.,.
O=S(=O)(Nc1cc(Sc2ncn[nH]2)c(O)c2ccccc12)c1ccccc1,38.2,110.6*,97.0*,1.2,62.2*,95.4*
CC=Cc1ccc2n(c1=O)C[C@@H]1[C@@H](CO)[C@H](C(=O)NC3CCCC3)[C@H]2N1Cc1ccncc1 (mixture of isomers),-4.2,-4.6,3.5,.,.,.
Cc1noc(C)c1S(=O)(=O)Nc1ccc2c(c1)C(=O)N([C@H](C)CO)C[C@H](C)[C@H](CN(C)Cc1ccc(C(F)(F)F)cc1)OCCCC[C@H](C)O2,.,74.4*,-29.7,.,.,.
C/C(=N\NC(=O)c1ccc(Br)cc1)C1C(=O)c2ccccc2C1=O,-16.3,.,-56.0,3.9,45.9,-3.9
CCCN1[C@@H]2Cn3c(ccc(-c4ccncc4)c3=O)[C@H]1[C@@H](C(=O)N1CCCCC1)[C@@H]2CO,1.6,-5.7,-24.3,.,.,.

# Compound activity deposited in PubChem by several laboratories.
